Source: PubChem BioAssay
DT40 TDP1 CPT = qHTS for Inhibitors of human tyrosyl-DNA phosphodiesterase 1 (TDP1): qHTS in cells in presence of CPT; chicken DT40 Tdp1-/-;hTDP1 cells + 20 nM CPT, ATP luminescence, 48 h; Potency, µM (highest dose often 46.2 µM), for inactives: at the top dose activity change, negative = growth inhibition, most hits filed as inhibitors; actives 12% (n = 420,000); AID 686979, 2013; further: nearly all actives have a fitted effect of over 55% in size
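Chicken DT40 Tdp1-/- cells complemented with human TDP1, 400 cells/well, exposed to compounds plus 20 nM camptothecin for at least 48 h at 37 C; viability read as ATP content by CellTiter-Glo luminescence.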
TDP1 cell noCPT = qHTS for Inhibitors of human tyrosyl-DNA phosphodiesterase 1 (TDP1): qHTS in cells in absence of CPT | DT40 Tdp1-/- hTDP1 cells, no CPT, ATP luminescence, 48 h | Potency, µM (top dose mostly 46.2 µM), inactives show top-dose activity change, negative = growth inhibition, most hits filed as inhibitors | actives 15% (n = 420,000) | AID 686978, 2013; further: nearly all actives have a fitted effect of over 55% in size
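Readout: luminescence from CellTiter-Glo after 30 min in the dark at RT. Cells: DT40 Tdp1-/- with stable hTDP1, 400/well. Exposure: compounds alone, ≥48 hr, 37 °C.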
KB-3-1 tox = qHTS assay for MDR1-selective chemotherapeutics: Primary screen using the parental adenocarcinoma cell KB-3-1. KB-3-1 viability, CellTiter-Glo ATP luminescence, 72 h. Potency, µM (top dose mostly 46.1 µM), most hits filed as cytotoxic. actives 1.4% (n = 400,000); further: nearly all actives have a fitted effect of over 60% in size
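Viability of parental KB-3-1 cells, measured by CellTiter-Glo luminescence, followed a 72 h incubation at 37 °C with pinned compounds in phenol-red-free DMEM containing 10% FBS.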
HT1080NT lethal = qHTS for induction of synthetic lethality in tumor cells producing 2HG: qHTS for the HT-1080-NT fibrosarcoma cell line; HT-1080-NT fibrosarcoma viability, CellTiter-Glo ATP luminescence, 48 h; Potency, µM (titrated, usually from 46.1 µM), without a hit: top-dose activity, negative = less viability, actives largely listed as cytotoxic; actives 1.6% (n = 360,000);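 further: NT is the 2HG producing partner of a matched IDH1 knockdown line; 0% = DMSO-treated cells and -100% = media-only wells without cells; nearly all actives have a fitted effect of over 55% in size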
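Viability by CellTiter-Glo luminescence after 48 h compound exposure at 37C of HT-1080-NT cells (750/well, RPMI, 5% FBS). % activity scaled between DMSO wells and medium-only wells, then curve-fitted and categorized by curve class.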
HT1080 IDH1KD tx = qHTS for induction of synthetic lethality in tumor cells producing 2HG: qHTS for the HT-1080-IDH1KD cell line. HT-1080 IDH1 knockdown viability, ATP luminescence, 48 h. Potency, µM (series often up to 46.1 µM), for inactives: at the top dose activity, negative = toxicity, usual class: cytotoxic. actives 2% (n = 360,000). AID 686971, 2013;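 further: 0% = DMSO wells and -100% = cell-free medium wells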
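Cytotoxicity counter-line: IDH1KD HT-1080, 48 h, CellTiter-Glo. Curves classed by r2, magnitude and activity.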
KB-V1 MDR tox = qHTS assay for MDR1-selective chemotherapeutics: Primary screen using the drug-selected MDR subline cells KB-V1; KB-V1 MDR cells viability, CellTiter-Glo, 72 h; Potency, µM (titrated, usually from 46.1 µM), actives largely listed as cytotoxic; actives 3.4% (n = 400,000); AID 1347076, 2019; further: nearly all actives have a fitted effect of over 60% in size
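Cells of the MDR subline KB-V1 are plated, dosed with compound at multiple concentrations, and incubated 72 h at 37 degrees C; CellTiter-Glo is then added and luminescence read after 10 min.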
* marks the source's active call; other numbers are inactive results; i = inactive; ? = inconclusive; . = no result given; ! = repeats disagree. Rows were chosen to be rich in hits. Some 19% of all compounds tested hit in one or more screens of this group. The call rests on the fitted dose curve; in most records, active means well fitted curve in the direction sought with a large enough effect; inconclusive means small, poorly fitted or top-dose-only effect, or another doubt; inactive means no such curve, though single readings can be large; an effect the other way counts as inactive or inconclusive. Unless noted, on the % scale 0 is the no-effect control and ±100 the full control effect; potency means the concentration at half of the fitted maximal effect.

SMILES	DT40 TDP1 CPT	TDP1 cell noCPT	KB-3-1 tox	HT1080NT lethal	HT1080 IDH1KD tx	KB-V1 MDR tox
COc1ccc(CCn2c(SCCN3CCCCC3)nc3ccccc3c2=O)cc1OC	?	16µM*	i	3%	3%	i
Cc1cc(Cn2nnc3ccccc32)c(O)c(C(C)(C)C)c1	16µM*	16µM*	i	-10%	-4%	i
COc1cc2cc(CN(Cc3nnnn3Cc3ccccc3)CC3CCCO3)c(=O)[nH]c2cc1OC (stereo not drawn)	?	?	i	1%	3%	i
COc1ccc(OC)c(CNC(=O)c2ccccc2NC(=O)c2nsc3ccccc23)c1	?	?	i	.	.	i
O=C(NCCc1ccccn1)c1cc(-c2cccc3ccccc23)nc2ccccc12	26µM*	?	i	-8%	-5%	i
S=C(Nc1ccc(Cl)cc1)c1nc2ccccc2[nH]1	?	?	?	?	?	5.2µM*
CC/C=C1/N=C2C(=O)N(C)C(=O)N=C2N(C)N1	0.089µM*	?	18µM*	.	.	i
O=c1cc(C(F)(F)F)[nH]c2ccccc12	?	21µM*	i	?	-26%	i
Cc1cc(C(=O)N/N=C/c2ccc(OC(=O)c3ccccc3Br)cc2)n[nH]1	?	?	i	-17%	-13%	i
CCCc1ccccc1OCCNC(C)=O	18µM*	18µM*	i	14%	14%	i
CCOC(=O)c1cn(CC#N)c2cc(F)c(F)cc2c1=O	4%	-10%	i	6%	14%	i
CCSc1nc2ccc(C)cc2cc1C#N	0%	1%	i	19%	3%	i
CCOC(=O)N1CCN(S(=O)(=O)c2ccc(F)c(C(=O)Nc3cccc(Cl)c3C)c2)CC1	?	?	i	-8%	-18%	3.3µM*
CC(C)C[C@H](NC(=O)N1CCn2c1nc1ccccc12)C(=O)NCc1ccc2c(c1)OCO2	?	?	?	-25%	-30%	?
CCOC(=O)CN(Cc1ccccc1)C(C(=O)NC1CCCCC1)c1ccc(C)cc1 (stereo not drawn)	?	?	i	.	.	i
Cc1cc(C(=O)NNC(=O)CN2C(=O)NC(C)(c3ccccc3)C2=O)c(C)o1 (stereo not drawn)	5%	1%	i	8%	2%	i
Cc1ccc(OCc2nnc(SCc3ccc(C#N)cc3)n2-c2ccc(C)cc2)cc1	?	16µM*	i	?	11µM*	i
CCN(CC)CCCNC(=S)N(Cc1cccs1)Cc1cc2cc3c(cc2[nH]c1=O)OCCO3	-29%	?	i	?	?	i
Cc1ccccc1-n1nc(CO)c(C(=O)NCC(c2ccccc2)c2ccccc2)n1	?	21µM*	.	.	.	.
CCOC(=O)c1csc(N/N=C2\CCCc3ccccc32)n1	?	16µM*	i	5%	-2%	i
O=C(/C(=C/c1ccc(Cl)cc1)c1nc2ccccc2[nH]1)c1cccs1	2.9µM*	4.1µM*	i	16µM*	16µM*	?
O=C(c1ccco1)N1CCN(c2ncnc3sc4c(c23)CCC4)CC1	?	20µM*	i	-28%	?	?
Cn1c(-c2ccc3c(c2)OCO3)cc(=O)c2ccccc21	-23%	-11%	i	-5%	0%	i
CCN(CCNC(=O)C1CCC(=O)N1Cc1ccc(C)cc1)c1ccccc1 (stereo not drawn)	-19%	-16%	i	0%	6%	?
CC(C)N1CCN(C(=O)C2CCC(=O)N(CCc3cccc(F)c3)C2)CC1 (stereo not drawn)	13%	-3%	.	-13%	7%	.
SMILES	DT40 TDP1 CPT	TDP1 cell noCPT	KB-3-1 tox	HT1080NT lethal	HT1080 IDH1KD tx	KB-V1 MDR tox
CCOc1ccc(CC(=O)NCC(=O)NCc2cc(=O)n(C)c(=O)n2C)cc1	6%	0%	i	15%	2%	?
COc1ccccc1-n1c(SCC(=O)NCc2ccc3c(c2)OCO3)nc2cc([N+](=O)[O-])ccc21	4.1µM*	21µM*	i	-23%	-15%	i
O=C(Nc1cccc(S(=O)(=O)N2CCCCC2)c1)c1ccc([N+](=O)[O-])o1	6.5µM*	4.1µM*	?	10µM*	5.2µM*	?
CCOc1ccc(/C=N/Nc2ccccc2)cc1	?	15µM*	i	?	?	i
C=CCc1cc(Cl)ccc1OCCCn1ccnc1	?	21µM*	i	8%	-1%	?
COc1ccccc1NC(=O)n1ncc2c(C)cccc21	-18%	-16%	i	.	.	?
COc1cc2c(cc1OC)C(C(=O)NCCN(C)C)C(c1cccs1)N(C)C2=O (stereo not drawn)	-1%	10%	i	-2%	7%	?
COC(=O)N[C@@H]1C[C@H]2[C@@H]3CC[C@H]4C[C@@H](OC)CC[C@]4(C)[C@H]3CC[C@@]12C	13µM*	15µM*	i	-11%	?	i
O=C(NC(c1ccc(-c2ccccc2)cc1)c1cnccn1)C1CCN(CCOc2ccc(F)cc2)CC1 (stereo not drawn)	?	?	?	?	16µM*	i
O=S(=O)(NCc1ccc(Cl)cc1)c1ccc(-c2cnc(C3CC3)o2)cc1	?	?	i	.	.	i
COC(=O)c1cc(C(=O)OC)[nH]n1	14%	0%	i	21%	14%	i
O=C(NCc1ccccn1)c1ccc(Cn2c(=S)[nH]c3ccccc3c2=O)cc1	-26%	?	i	-13%	1%	i
COc1cccc(-c2ccc3ncnc(NCc4cccc(C)c4)c3c2)c1	.	.	i	.	.	i
